# From the supplement of paper PMC11417369
# ± gives the standard deviation of the averaged measurements. The full ranking holds about 25,000 sequences; the median of “ln(normalized median fluorescence intensity)” is about 8.6, and the highest 2% start at about 10. Many of the other results were omitted from the sample, so the highest values are more common in it than they were.
# System: PfAP2-EXP AP2 domain (GST-tagged)
# Assay: gcPBM binding intensity (ln(normalized median fluorescence intensity)); higher = stronger DNA binding
# Outline: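 Binding of GST-tagged P. falciparum DNA-binding domains, expressed in E. coli and used at about 25 μg on average, was carried out for 1 h in 1× PBS containing 1% milk, 0.2 mg/ml BSA, 0.5% salmon testes DNA and 0.03% Triton X-100. The target was an Agilent 4 × 180k array of primer-extended double-stranded 36-bp intergenic genomic probes plus negative controls, read with Alexa488 anti-GST antibody at 488 nm. Binding intensity is the highest Masliner-normalised natural-log median intensity across replicate spots of either probe orientation.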
row,Sequence,gcPBM binding intensity (ln)
1,AAAAAAAAAAGAAACACACACATATATATATATAAT [CACACA_site5052],8.61 ± 0.52
2,CCCGTAAATTATGAGTGTACGTTATTTTTTAAAATG [XGTACX_site3946],8.81 ± 0.49
3,TACATACACGGACACACACACATATATATATATATA [CACACA_site5883],10.2 ± 0.36
4,CATACACCCAGACACACACACATATATATATATATA [CACACA_site634],10.1 ± 0.44
5,TATTTTTTCTTAAACACACACATATATATATATAAT [CACACA_site5567],8.56 ± 0.39
6,AATAAATATAAATACACACCCATATAAATATAAATA [CACACA_site7264],8.64 ± 0.51
7,GTTATTAAATAATTCACACACATATATAAATAAATA [CACACA_site7129],8.31 ± 0.48
8,AAAATGAAATATGTTATATATATATATATATATATA [CACACA_negctrl_site1752],9.9 ± 0.4
9,TGTATGAAATATATTACACACATATATAATATATAT [CACACA_site793],8.36 ± 0.3
10,TATATATATATATGTACACACATATATACCTTTCAT [CACACA_site2679],10.1 ± 0.27
11,GATTCTTCACCGTACTCACACATATATATATATATA [CACACA_site5665],10.2 ± 0.52
12,GACATAGTATTAAGTTGTACATATATAAAAATAAAT [XGTACX_site1583],8.65 ± 0.32
13,TATATATATATACATACATGCATATATATATATATA [TGCATGCA_site513],10.2 ± 0.54
14,TTTGAAATAAGCAAATGTACATTATTATTAAATATA [XGTACX_site6158],8.38 ± 0.32
15,CCACTATATAAAATCACACATTTATATTATACATAT [CACACA_site4570],8.43 ± 0.4
16,AAAAAAAAATTAAAAACACACATATATATATATATA [CACACA_site1580],10.2 ± 0.39
17,TATAAGCAAAAACACACACACATATATATATATATA [CACACA_site3804],10.3 ± 0.28
18,ATAAATTGAAGTAAATTTGACCTTTTTTTTTTTTTT [GTGCAC_negctrl_site354],8.31 ± 0.27
19,TATATATAAATATATGTGCACTTTTTATATTTATAT,9.06 ± 0.099
20,ATTTTTGAACGGTACAGTACAGAATTTAATTAACCC [XGTACX_site47],9.13 ± 0.54
21,ATGTTCTTTAAAACCACACACCCCCCAACCCCCCTC [CACACA_site2373],10.6 ± 0.13
22,AATAAAAAAAAAATAAATTTAATAATAATAATAAAA [CACACA_negctrl_site569],8.23 ± 0.33
23,ATGCATATAATTATATGTACATATAAGAAATATATA [XGTACX_site517],8.71 ± 0.37

row,Sequence,gcPBM binding intensity (ln)
1,TAAAAAAAAAAAAAAAGTACACACATACATATAAAT [XGTACX_site3752],8.61 ± 0.44
2,TATAAATATATATATACACACACATACACAAAAAAA [CACACA_site9191],8.96 ± 0.54
3,ACACATATATATTATTATTATATAATATATATATAT [CACACA_negctrl_site1545],9.21 ± 0.15
4,CTTAATATTCTTTAAAGTACACAAAATAAGAATATA [XGTACX_site5489],8.87 ± 0.59
5,AAAAATATAATATAATGTACACAAAAAAAAAAAATC [XGTACX_site1427],8.73 ± 0.49
6,AATTAATGGTTAAAGGTGCACAATACATATATTACA [GTGCAC_site9943],9.57 ± 0.45
7,TACATATACAGACACACACACACACCCCCACAAAAA [CACACA_site495],9.88 ± 0.52
8,CTGTGTTTTGGTTGTACACACGCTACATTCTATATT [CACACA_site2698],9.16 ± 0.28
9,TATAACAAAATATTCACACATATAAGTAAATAAAGG [CACACA_site5777],8.73 ± 0.28
10,TACGAAATCATATGTACACACACATATATATATATA [CACACA_site5216],10.1 ± 0.39
11,AGATAAAAAAAGTACACACACACATATATATATATA [CACACA_site3072],10.2 ± 0.26
12,TCCACACAATTTATAACATGCAAAAAGGCAATAATA [TGCATGCA_site773],8.69 ± 0.42
13,TTAAATGTTATATATTGTACATATAATATATGTATT [XGTACX_site1492],8.27 ± 0.19
14,TTGTTAATGGTACGAACACACATATAAAGATGCATA [CACACA_site2044],8.64 ± 0.54
15,TTTGTTATGGTTTTCTCACACATATATATATATATA [CACACA_site4617],10.4 ± 0.36
16,TGTTTTTAAATTTAAATCAAAAAATAAAATAAAATA [GTGCAC_negctrl_site355],8.34 ± 0.48
17,ATATATATATATTTATGTACATATATTTTTTTTTTT [XGTACX_site8558],9.73 ± 0.28
18,AAATTTCAATAATCTACACACATAAAAAAACAAAAG [CACACA_site1702],8.82 ± 0.52
19,TTATAAATATTCTTGGGTACTTAAGATGATATGTAA [XGTACX_site5496],8.34 ± 0.39
20,ACATATTAATTATTATGACATACATATCAGTTATTA [TGCATGCA_negctrl_site126],8.38 ± 0.27
21,TAATATTATATTATATGTACATAACAAATTATATTT [XGTACX_site4296],8.6 ± 0.21
22,ATTATATATAATATAGTGCATGTAAAAAATAAAACA,9.23 ± 0.33
23,ATAAAAAATTTAAGTATTTTTTACAAACCTATAAAT [GTGCAC_negctrl_site51],8.18 ± 0.38

row,Sequence,gcPBM binding intensity (ln)
1,ATTTATATATATATAGGTACACATATTTATATATAA [XGTACX_site8487],8.23 ± 0.2
2,ATATATATATATATATGTACATATTTTATTTAATTT [XGTACX_site1807],10.2 ± 0.28
3,ATATTTAAATATATTTATATATATAAAAAAAAATAT [GTGCAC_negctrl_site312],8.56 ± 0.39
4,AAAAAAAATATACATACATGCATACATAAGTTTCTA [TGCATGCA_site998],8.49 ± 0.24
5,AAAAAAAAAAAAGAAACACACATATATATATATATA [CACACA_site140],10.1 ± 0.6
6,AACATATACACGAACACACACACATATAAATAAATA [CACACA_site6380],8.74 ± 0.56
7,CCCCCCGTGTTATATACACACATAATCAAATAAAAT [CACACA_site4111],10.9 ± 0.078
8,ATTTCCCCTTTTTATTGTACATTTTTATTTGTTACT [XGTACX_site4845],9.14 ± 0.64
9,GTGTACAGACACAAAATATATACATATATATATATA [CACACA_negctrl_site1796],9.87 ± 0.54
10,AAAACTTGTCAGAATGGACACACGAATTAAAGGCCT [CACACA_site1215],8.79 ± 0.52
11,ATATATATATATATATGTACATAGAGAAGTATCTTT [XGTACX_site4737],10.4 ± 0.17
12,TATATATATATATATGCATGTACATATATTTGTTAT [TGCATGCA_site379],10.3 ± 0.17
13,TTTATATCTTATTATAGGAAAATGAATATTTTCTCT [TGCATGCA_negctrl_site478],8.19 ± 0.36
14,ATATATATATATATAACACACGTGTATTTATCTGTA [CACACA_site5922],9.99 ± 0.34
15,TAGCGTACATTTCATTGTAATCATAAAAAATAAAGA [CACACA_negctrl_site447],8.56 ± 0.49
16,TTATATATTTATAAATGTACATATAATTTTTTTATA [XGTACX_site4696],8.3 ± 0.32
17,GCTTAGTTATATAACTGTACTATTTTTATTTATATG [XGTACX_site884],9.16 ± 0.83
18,ATAACATTCAAAAAATGTACAAACATATGAATAAAT [XGTACX_site7013],8.62 ± 0.47
19,ATTTTTTTGTTAATTTGTACATAAAATTTTATTTTA [XGTACX_site7007],8.72 ± 0.42
20,ATATTTACCACTGTATGTACATATATAAAATATATC [XGTACX_site6373],8.81 ± 0.18
21,GTTTGGTGGTGTTTTGGTACGTACGGGGGGGTATGT [XGTACX_site1983],10.6 ± 0.19
22,ATATATATATATATAACACACGCAAAAAAATTAAAT [CACACA_site8395],10.2 ± 0.26
23,ATGTAGATATATATCTGTACGTATATGTAAATATTA [XGTACX_site1516],8.72 ± 0.35

row,Sequence,gcPBM binding intensity (ln)
1,TACAATTTTTTAAATGCACACAAAAGGAATAAATAA [CACACA_site8075],8.78 ± 0.16
2,AGTATATTAATATAATGTACAAACGTTTATTTTGTA [XGTACX_site5980],8.59 ± 0.42
3,ATATATATATATATATGTACATACATACAATCATAT [XGTACX_site6410],10.3 ± 0.45
4,ACAAAAGGGGAATACACACACATATATATATATATA [CACACA_site2215],10.2 ± 0.52
5,GGGGGGAGGGTGAATACACACGTAATAATCATAAAC [CACACA_site8502],10.6 ± 0.22
6,ATATTTTTAGATTCAGAAAAAAGATTCAACTTACTC [CACACA_negctrl_site1357],8.25 ± 0.45
7,ACTAAAAGATATATAATTTCTTTCTTATTTATTTTT [CACACA_negctrl_site842],8.1 ± 0.35
8,ATACTTTTAAATTGATGTACTTTATTTATAAGGTGA [XGTACX_site6746],8.38 ± 0.38
9,TCTGGCATATAATATTGTACACATATATATATATAT [XGTACX_site8182],10.2 ± 0.33
10,AAAAAAAAAAAAAAGAGTACATTTATTTATATATCT [XGTACX_site2381],8.23 ± 0.19
11,GGGAGGATATTACACAGTACCCAGAAAATCTACGGA [XGTACX_site2551],8.8 ± 0.43
12,TTTCTTTTTATATTCACACATAAATATATATATATA [CACACA_site6053],9.81 ± 0.28
13,GAAAGAATAAAATAAACATGCAAATAAAACATAAAA [TGCATGCA_site471],9.27 ± 0.25
14,TATAATAATATTATAGTGCATATTATTTATATATAA [GTGCAC_site9820],8.22 ± 0.2
15,GTCATATATAATTGTTGTACATTTTTATAATTATGT [XGTACX_site8091],8.86 ± 0.36
16,GAAAAAAAAAAAAATACACACAAATTGGTATAGAAT [CACACA_site380],8.53 ± 0.47
17,TGTTATATGTTCAAATGTACAAATCATATACATGTT [XGTACX_site3192],8.45 ± 0.38
18,TACAGATAAAAGTACACACACACACCGATATATATA [CACACA_site4675],8.86 ± 0.38
19,ATTTATTTATTTATATGTACATATATATATATATAT [XGTACX_site339],10.1 ± 0.3
20,AATAAATTGAAACACACACACACATATATATATATA [CACACA_site848],10.2 ± 0.32
21,AATGACAACCTTGTCACACATATATATATATATATA [CACACA_site5977],10.2 ± 0.4
22,TAATATTGACTATATACACACATATAAATATAAATA [CACACA_site6414],8.4 ± 0.33
